Experimental data taken from PubChem BioAssay (NCI).
The panel holds about 79,000 compounds, 15% with a hit somewhere; the sample as a whole holds those more often. No stated cut-off is given here; in the data, active means growth inhibition above about 70%; inactive means the rest. *1 amine or outer side, *2 acyl side, *3 side chain or, on linkers, in order; H or OH if unused. Where a SMILES comes first, the peptide text is derived from it. Bridges are numbered along the chain shown (N, C = ends). Roman numbers before positions name the chains, in order. [ ]: non-standard residue; d: D form. Actinocin(9to1) = Cc1c2oc3c(C)ccc(C(=O)[*:1])c3nc-2c(C(=O)[*:2])c(N)c1=O; NMeF = CN[CH](Cc1ccccc1)C(=O)O; Ac5c = NC1(C(=O)O)CCCC1; Sar = CNCC(=O)O

Assays:
[1] = NCI Yeast Anticancer Drug Screen. Data for the rad50 strain (AID 155);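 further: 0% = growth of vehicle-only cultures of the same strain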; details: S. cerevisiae rad50 strain growth inhibition; at 50.0 µM; active compounds read high
Outline: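 Readout: growth inhibition relative to vehicle-treated cultures. Compound exposure was carried out in a genetically defined yeast strain deficient in DNA damage repair.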

[2] = NCI Yeast Anticancer Drug Screen. Data for the mec2-1 strain (AID 157); details: S. cerevisiae mec2-1 strain, at 50.0 µM, active compounds read high
Outline: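 Test agents were screened against the mec2-1 yeast strain, with defined DNA repair or cell cycle alteration. Growth was scored as inhibition against vehicle-only controls.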

[3] = NCI Yeast Anticancer Drug Screen. Data for the sgs1 mgt1 strain (AID 161);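 further: 0% = growth of cultures given vehicle only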; details: S. cerevisiae sgs1 mgt1 strain, at 50.0 µM, active compounds read high
Outline: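 Read-out: growth inhibition vs vehicle controls. Cells: mutant yeast strain deficient in DNA damage repair.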

[4] = NCI Yeast Anticancer Drug Screen. Data for the cln2 rad14 strain (AID 165);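 further: 0% = growth equal to vehicle treated cultures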; details: S. cerevisiae cln2 rad14 strain, at 50.0 µM, active compounds read high
Outline: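 Growth of compound-exposed yeast (cln2 rad14 genotype) measured and expressed as inhibition relative to vehicle.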

[5] = NCI Yeast Anticancer Drug Screen. Data for the bub3 strain (AID 167); details: S. cerevisiae bub3 mutant strain, at 50.0 µM, active compounds read high
Outline: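 Readout: yeast growth inhibition, expressed relative to vehicle-only wells. The test organism is a mutant strain from a panel with lesions in DNA repair or checkpoint genes.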

[6] = NCI Yeast Anticancer Drug Screen. Data for the mlh1 rad18 strain (AID 175); details: S. cerevisiae mlh1 rad18 strain growth inhibition; at 50.0 µM; active compounds read high
Outline: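 In this whole-cell yeast screen, a strain with altered DNA damage repair is challenged with compound, and its growth is measured against matched vehicle-treated controls.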

Measured: growth inhibition

[N-]=[N+]=C1C(=O)NC(=O)N2C3OC(CO[C@@H]12)C(O)C3O (stereo not given in full)
inactive: [1] -24.2% | [2] -1.65% | [3] -16.2% | [4] 32.2% | [5] -8.2% | [6] -39%

CS(=O)(=O)OC1C(O)C(O)OC(CO)C1O (stereo not given)
inactive: [1] -18.4% | [2] 12.9% | [3] 4.5% | [4] -49.7% | [5] 5.75% | [6] 7.7%

CCCCCC(O)(CCCC)CCCCC
inactive: [1] -10.7% | [2] -1.65% | [3] 1.85% | [4] 19.9% | [5] 1.75% | [6] 15.9%

COc1ccc(CCN2C(=O)C(=O)N(c3ccc([N+](=O)[O-])cc3)C2=O)cc1OC
inactive: [1] 22.6% | [2] 1.45% | [3] -13.3% | [4] 8.6% | [5] 0.95% | [6] 8.55%

O=C1C(OCc2ccccc2)=C(OCc2ccccc2)C(=O)c2ccccc21
inactive: [1] 14.2% | [2] 3.1% | [3] 31.6% | [4] 10.2% | [5] -30.1% | [6] 36.3%

Nc1ccc2c(c1)Cc1cccc(N)c1-2
inactive: [1] 31.8% | [2] 11.2% | [3] 0.7% | [4] 11% | [5] 7.2% | [6] 1.9%

CCCC1SC(=S)N(c2ccc(Cl)cc2)C1=O (stereo not given)
inactive: [1] 17.9% | [2] 22.1% | [3] 26.5% | [4] 9.2% | [5] -1.55% | [6] 9.9%

CC(C)CCCC(C)C1CCC2C3CC=C4CCCCC4(C)C3CCC12C (stereo not given)
inactive: [1] -22.4% | [2] -4.25% | [3] -3.85% | [4] -5.45% | [5] -5.05% | [6] -23.6%

CC[N+](CC)(CC)CC(=O)c1ccc(Br)cc1
inactive: [1] 18.7% | [2] 12.7% | [3] 13.1% | [4] -0.35% | [5] 25% | [6] 8.2%

N#Cc1cccc(N2C(=O)C3C4C=CC(C3C2=O)C2C(=O)N(c3cccc(C#N)c3)C(=O)C42)c1 (stereo not given)
inactive: [1] -8.5% | [2] -0.65% | [3] -6.25% | [4] 26.6% | [5] -0.35% | [6] -18.4%

Cn1c(=O)oc2cc(C(O)CN3CCN(Cc4ccccn4)CC3)c(Cl)cc21 (stereo not given)
inactive: [1] -19.6% | [2] 3.9% | [3] -4.5% | [4] 2.45% | [5] 6.25% | [6] 11.4%

N#CCCC(CCC#N)(CCC(CCC#N)(CCC#N)[N+](=O)[O-])[N+](=O)[O-]
inactive: [1] -4.05% | [2] 11% | [3] 10.8% | [4] -11.6% | [5] 8.8% | [6] 6.3%

CC(/C=C/C(=O)c1ccccc1)=C\C=N\N(C)c1ccccc1
inactive: [1] 17.2% | [2] 2.8% | [3] -1.05% | [4] -40.8% | [5] 4.95% | [6] 1.5%

Nc1nc(Sc2ccc([N+](=O)[O-])c3nonc23)c2ncn(C3OC(CO)C(O)C3O)c2n1 (stereo not given)
inactive: [1] -0.7% | [2] -11.3% | [3] 3% | [4] 26.6% | [5] -6.3% | [6] 11.9%

Cc1[nH]c(=O)[nH]c(=O)c1/C=C/C(=O)NC(CO)CS(=O)CS(C)=O (stereo not given)
inactive: [1] 3.85% | [2] -11.2% | [3] 9.75% | [4] 13.1% | [5] 5.6% | [6] -10.4%

O=C1C=C(Nc2cc(Cl)ccc2Cl)c2ccccc2C1=O
inactive: [1] 9.75% | [2] 4.25% | [3] -8.8% | [4] 6.8% | [5] 15.2% | [6] 32.5%

COC1=CC(=O)N(C(=O)C2CSC(C(CO)NC(=O)c3csc(/C=N/O)n3)=N2)C1 (stereo not given)
inactive: [1] 1.85% | [2] -11.3% | [3] 8.9% | [4] -4.15% | [5] -6.25% | [6] 19.9%

Cc1c2oc3c(C)ccc(C(=O)NC4C(=O)NC(C(C)C)C(=O)N5CCCC5C(=O)N(C)CC(=O)N(C)C(Cc5ccccc5)C(=O)OC4C)c3nc-2c(C(=O)NC2C(=O)NC(C(C)C)C(=O)N3CCCC3C(=O)N(C)CC(=O)N(C)C(Cc3ccccc3)C(=O)OC2C)c(N)c1=O (stereo not given) (I: TVP[Sar][NMeF] / II: TVP[Sar][NMeF]; ester I:1-I:C, II:1-II:C; linker I:N-II:N via Actinocin(9to1); configuration not given here)
inactive: [1] -0.6% | [2] 6.05% | [3] -12.7% | [4] 2.15% | [5] -23.6% | [6] -27.4%

CC(=O)c1c(O)c(Nc2ccccc2)cc2nc3ccccc3nc12
inactive: [1] -4.45% | [2] 3.95% | [3] -0.4% | [4] -10.3% | [5] -8.75% | [6] -23.3%

CC(=O)OCC1OC(n2cc(I)c(=O)[nH]c2=O)C(OC(C)=O)C(OC(C)=O)C1OC(C)=O (stereo not given)
inactive: [1] -29.9% | [2] -22.1% | [3] -12.2% | [4] -27.4% | [5] -29.5% | [6] -13.2%

N#C/C(=C\NC(N)=S)C(=O)c1ccc2ccccc2c1
inactive: [1] -14.3% | [2] -20.9% | [3] -25.9% | [4] 27.5% | [5] 0.8% | [6] -11.1%

O=C(CCl)OCCCc1ccccc1
inactive: [1] -10.6% | [2] 44.2% | [3] 49.6% | [4] -6.3% | [5] 17% | [6] 36%

COc1ccc(S(=O)c2coc3ccccc3c2=O)cc1 (stereo not given)
inactive: [1] 32.4% | [2] -9.05% | [3] 28.1% | [4] 14.7% | [5] 28.1% | [6] 20.9%

CCC1(CCC#N)CCC(N)=CC1=O (stereo not given)
inactive: [1] 21.9% | [2] 17.3% | [3] 7.9% | [4] -50% | [5] -6.2% | [6] -0.75%

NC1(C(=O)NC2(C(=O)O)CCCC2)CCCC1 (H-[Ac5c]-[Ac5c]-OH)
inactive: [1] 8.75% | [2] 2.85% | [3] 0.8% | [4] -6.65% | [5] -42.9% | [6] 40.4%

CCOC(=O)/C(O)=C(\C#N)c1cc(C)ccc1C
inactive: [1] -7.5% | [2] -14.6% | [3] -2.7% | [4] 0.45% | [5] -0.45% | [6] 10.8%

COc1ccc(N2C(=O)OC3(CCN(Cc4ccccc4)CC3)C2=O)cc1
inactive: [1] -1.55% | [2] 13.2% | [3] 7.7% | [4] 8.25% | [5] 8% | [6] 16.4%

O=C(O)C(CO)c1ccccc1 (stereo not given)
inactive: [1] 0.15% | [2] -1.3% | [3] -4.55% | [4] -4.65% | [5] 10.6% | [6] -2.75%

CC1CCc2ccccc2N1C(=O)c1cccc([N+](=O)[O-])c1C(=O)O (stereo not given)
inactive: [1] -6.1% | [2] 2.7% | [3] 27.4% | [4] -11.6% | [5] 21.7% | [6] 5.5%

CCN(CC)c1ccc2cc(C(=O)NC(=O)Oc3ccccc3)c(=O)oc2c1
inactive: [1] 25.1% | [2] -5.5% | [3] -6.05% | [4] 25.1% | [5] -3.2% | [6] 9.35%

Clc1ccc(-c2nnc(C34CC5CC(CC(C5)C3)C4)o2)cc1
inactive: [1] -12.1% | [2] -8.65% | [3] -11.3% | [4] 2.3% | [5] -8.5% | [6] -18.6%

CC(=O)CC(=O)Nc1cc(C(F)(F)F)ccc1Cl
inactive: [1] 15.4% | [2] -25.6% | [3] -19.1% | [4] -0.3% | [5] -6.25% | [6] 3.05%

CC(=N/Nc1ccc([N+](=O)[O-])cc1[N+](=O)[O-])/C(C)=C/C1C=CCCC1(C)C (stereo not given)
inactive: [1] 21.2% | [2] -2.75% | [3] 8.5% | [4] 3% | [5] 16.1% | [6] 6.65%

COc1cc2c(cc1C)C(C)(C)CCC2(C)C
inactive: [1] 7.8% | [2] -0.45% | [3] -3.1% | [4] -45.1% | [5] 20.6% | [6] 4.15%

O=C(Nc1cc([N+](=O)[O-])ccc1Cl)c1ccc(F)cc1
inactive: [1] 13.2% | [2] 6.4% | [3] 14.6% | [4] 17.8% | [5] 28.9% | [6] 19.8%

CCC(C)NC(=O)c1cccc2c1-c1ccccc1C2=O (stereo not given)
inactive: [1] -0.05% | [2] -5.15% | [3] 0.35% | [4] 1.4% | [5] 25.2% | [6] 14.4%

CN1C(=O)C(C)(O)Sc2ccccc21 (stereo not given)
inactive: [1] -1.2% | [2] -19.4% | [3] -36.2% | [4] -17.9% | [5] -9.2% | [6] 0.1%

N=C(CN1CCCCC1)N1CCCCC1
inactive: [1] -2.5% | [2] -15.3% | [3] -5.15% | [4] -58.1% | [5] 10.2% | [6] 12.6%

CNC(=O)Sc1ccc(C)c([N+](C)(C)C)c1
inactive: [1] 10.1% | [2] 5.6% | [3] 9% | [4] -9.6% | [5] 18.1% | [6] 18.5%

CCCCn1cnnc1NS(=O)(=O)c1cc(C)c(Cl)cc1SCC(=O)O
inactive: [1] -20.5% | [2] -5.25% | [3] 6.15% | [4] 0.4% | [5] -13.8% | [6] -5.5%
